This note sets out measurements from PubChem BioAssay AID489017 (The Scripps Research Institute Molecular Screening Center, 2010).

The test has as its system Rolipram. Briefly: off-target binding and CYP450 inhibition panel, profiling panel, selectivity assay for S1P4 antagonist project, biochemical, Ricerca HitProfilingScreen (AID 489017). To be noted: Ricerca receptor/enzyme binding panel plus CYP450, at 10 µM, hits give high values.

Values without a mark were called inactive. No rule for the calls is given here.

On to `CCc1cccc(CC)c1NC(=O)c1ccc(-c2cc(Cl)ccc2Cl)o1`, for which the inhibition – broadly, the drop in the measured response relative to a control, in per cent – was -2%.
